Source: PubChem (several laboratories)
Compounds with a hit are over-represented: about 1.3% of the library has one in this group of screens.
CRFBP-R2 block = blocks CRF-induced signaling of the CRF-BP/CRF-R2 complex | AID 588475 | inhibition, % at 11.8 µM | HEK293 CRF-R2/CRF-BP, CRF-induced calcium fluorescence | 0.59% of 350,000 active;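 active = inhibition of the ligand-induced calcium signal above about 50% at the single tested concentration, limit read from the data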
cardiac RTF act = increases calcium sensitivity of human cardiac regulated thin filaments. activation, % at 7.2 µM. P19429+P45379. IANBD-labeled TnC RTF fluorescence at EC20 calcium; 0% EC20 calcium, 100% full calcium. 0.24% of 340,000 active. AID 493008;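 active = activation above the mean over all tested compounds plus 3 SD, cut at about 30% in these data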;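 note: rise in fluorescence read as greater calcium sensitivity of cardiac thin filaments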
CRFR2-BP ag = CRF-BP/CRF-R2 complex agonism; activation, % at 13.2 µM; 0.46% of 350,000 active; HEK293 CRF-R2/CRF-BP, calcium dye fluorescence (FLIPR); percent of saturating CRF peptide response;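 active = activation of at least 50%, plus an integration ratio under a set limit after plate pattern correction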
RTF Ca sens inh = cardiac RTF calcium desensitization; P19429+P45379; IANBD-labeled cardiac RTF, Ca2+ fluorescence; inhibition, % at 7.15 µM; 0.12% of 340,000 active; AID 493244;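 active = inhibition above the mean inhibition of all tested compounds plus 3 SD, cut at about 17% in these data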;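 note: assay run at fixed EC70 calcium of 1.6 mM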
Hits are given with their value.

Results for COc1ccc(Cc2nnc(NC(=O)Nc3ccc(C)cc3)s2)cc1OC ?
CRFBP-R2 block: 83.5; cardiac RTF act: inactive; CRFR2-BP ag: inactive; RTF Ca sens inh: inactive

Results for Cc1cc(C)c2nc(NC(=O)c3ccc4c(=O)n5c(nc4c3)CCCCC5)sc2c1 ?
CRFBP-R2 block: 59; cardiac RTF act: inactive; CRFR2-BP ag: inactive; RTF Ca sens inh: inactive

Results for O=C(N/N=C/c1c(O)n(Cc2ccccc2)c(=O)c2ccccc12)c1cccnc1 ?
CRFBP-R2 block: inactive; cardiac RTF act: inactive; CRFR2-BP ag: 64; RTF Ca sens inh: inactive

What do the screens show for `Cn1c(=O)c2c(nc(N3CCc4ccccc4C3)n2Cc2ccccc2F)n(C)c1=O`?
CRFBP-R2 block: inactive; cardiac RTF act: inactive; CRFR2-BP ag: inactive; RTF Ca sens inh: inactive

Results for CC(Cc1ccccc1)NC(=O)CN1C(=O)c2ccccc2S1(=O)=O (stereo not given) ?
CRFBP-R2 block: inactive; cardiac RTF act: inactive; CRFR2-BP ag: inactive; RTF Ca sens inh: inactive

How did Cc1cccc(N2CC(O)(c3cccs3)[N+]3=C2CCCCC3)c1 (stereo not given) do in these assays?
CRFBP-R2 block: inactive; cardiac RTF act: inactive; CRFR2-BP ag: inactive; RTF Ca sens inh: inactive

Results for COc1cc(OC)c(-c2c3cc(O)c(=O)cc-3oc3cc(O)c(O)cc23)cc1OC ?
CRFBP-R2 block: inactive; cardiac RTF act: 894; CRFR2-BP ag: 171; RTF Ca sens inh: inactive

What do the screens show for `Cc1cc(C)c2nc3nc(C)c(C)cc3c(N)c2c1`?
CRFBP-R2 block: 111; cardiac RTF act: inactive; CRFR2-BP ag: 71; RTF Ca sens inh: inactive

How did COc1cc(/C=C2\SC(=O)N(c3ccc(Cl)cc3)C2=O)cc([N+](=O)[O-])c1O do in these assays?
CRFBP-R2 block: inactive; cardiac RTF act: inactive; CRFR2-BP ag: inactive; RTF Ca sens inh: inactive

What do the screens show for `OC(CN1C2=NCCN2c2ccccc21)c1ccc2c(c1)OCO2` (stereo not given)?
CRFBP-R2 block: 52; cardiac RTF act: inactive; CRFR2-BP ag: inactive; RTF Ca sens inh: inactive

What do the screens show for `CC(=O)c1cc(F)c(N2CCN(C(=O)C(C)(C)C)CC2)cc1C`?
CRFBP-R2 block: 74; cardiac RTF act: inactive; CRFR2-BP ag: inactive; RTF Ca sens inh: inactive

Results for Cc1ccc(Cn2c(=N)c(C(=O)NCc3ccco3)cc3c(=O)n4ccccc4nc32)cc1 ?
CRFBP-R2 block: inactive; cardiac RTF act: inactive; CRFR2-BP ag: inactive; RTF Ca sens inh: inactive

What do the screens show for `CC(C#N)(NC(=O)CN1CCN(S(=O)(=O)c2cccc(F)c2)CC1)C1CC1` (stereo not given)?
CRFBP-R2 block: inactive; CRFR2-BP ag: inactive

What do the screens show for `COC(=O)c1ccc2c(c1)C(=O)/C(=C/c1ccc(C)cc1)O2`?
CRFBP-R2 block: inactive; cardiac RTF act: inactive; CRFR2-BP ag: inactive; RTF Ca sens inh: inactive

How did O=C1S/C(=C\c2ccc(O)c([N+](=O)[O-])c2)C(=O)N1c1ccccc1Cl do in these assays?
CRFBP-R2 block: 54.9; cardiac RTF act: inactive; CRFR2-BP ag: inactive; RTF Ca sens inh: inactive

How did CC1=Nc2ccccc2/C1=C/c1c(N)n2c(S(=O)(=O)C(C)C)nsc2nc1=O do in these assays?
CRFBP-R2 block: inactive; cardiac RTF act: inactive; CRFR2-BP ag: inactive; RTF Ca sens inh: inactive

What do the screens show for `CCOc1cc(-c2cn(S(=O)(=O)c3cccc4nsnc34)nc2N)cc(OCC)c1OCC`?
CRFBP-R2 block: 70; cardiac RTF act: inactive; CRFR2-BP ag: inactive; RTF Ca sens inh: inactive

How did CN1CCC2(CC1)C1CN(C)CC=C1C(C#N)=C(N)C2(C#N)C#N (stereo not given) do in these assays?
CRFBP-R2 block: inactive; cardiac RTF act: 37; CRFR2-BP ag: inactive; RTF Ca sens inh: inactive

Results for O=C(Nc1ccc2ccccc2n1)c1ccccc1Br ?
CRFBP-R2 block: inactive; cardiac RTF act: inactive; CRFR2-BP ag: inactive; RTF Ca sens inh: inactive

How did O=C(NN1C(=O)CSC1=S)c1cccnc1 do in these assays?
CRFBP-R2 block: 77; CRFR2-BP ag: inactive

Results for Cc1ccc(C2C=C(c3ccccc3OC(F)F)Nc3ncnn32)cc1 (stereo not given) ?
CRFBP-R2 block: inactive; cardiac RTF act: inactive; CRFR2-BP ag: inactive; RTF Ca sens inh: inactive

Results for CS(=O)(=O)N1CCc2cc(S(=O)(=O)N3CCN(Cc4ccc5c(c4)OCO5)CC3)ccc21 ?
CRFBP-R2 block: 57; cardiac RTF act: inactive; CRFR2-BP ag: inactive; RTF Ca sens inh: inactive

Results for Cc1noc(/C=C/c2cccnc2)c1[N+](=O)[O-] ?
CRFBP-R2 block: inactive; cardiac RTF act: inactive; CRFR2-BP ag: inactive; RTF Ca sens inh: inactive

Results for COC1=CC(=Cc2c(N)n3nc(CC(=O)N4CCCCC4)sc3nc2=O)C=C(OC)C1=O ?
CRFBP-R2 block: inactive; cardiac RTF act: inactive; CRFR2-BP ag: 173.0; RTF Ca sens inh: inactive
